# gsp ag: activates gsp, the McCune-Albright syndrome mutation; gsp mutant cells, cAMP HTRF, 30 min; Potency, µM (series often up to 76.9 µM), inactives show at the top dose activation (cAMP increase), most hits filed as activators; 340,000 tested, 0.13% active; AID 624287; active = well fitted activation curve with a large enough effect; inconclusive = small, poorly fitted or top-dose-only effect, or another doubt; inactive = no such curve, though single readings can be large or run the other way; cell line not stated here;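 note: phosphodiesterase inhibitor Ro 20-1724 added with compounds to block cAMP breakdown; potency is the fitted concentration of half-maximal effect; nearly all actives have a fitted effect of over 60% in size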
#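 Cells stably selected in G418 were plated at 2000/well, grown 16-24 hr, then given compounds in DMSO with the PDE inhibitor […] (300 uM solution added) for 30 min at 37C; cAMP was read by HTRF.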
# RXFP1 ag: agonists of human relaxin receptor RXFP1; Q9HBX9; HEK293T-RXFP1 cAMP TR-FRET, 30 min; response scale: percent of porcine relaxin response, buffer zero; Potency, µM (titrated, usually from 57.5 µM), for inactives: top-dose activation, usual class: activators; 370,000 tested, 0.3% active; AID 2676; note: potency is the fitted concentration of half-maximal effect; % is set by controls: 0 for no effect and ±100 for the full control effect; nearly all actives have a fitted effect of over 60% in size
# Target sequence (Q9HBX9 whole entry, looked up): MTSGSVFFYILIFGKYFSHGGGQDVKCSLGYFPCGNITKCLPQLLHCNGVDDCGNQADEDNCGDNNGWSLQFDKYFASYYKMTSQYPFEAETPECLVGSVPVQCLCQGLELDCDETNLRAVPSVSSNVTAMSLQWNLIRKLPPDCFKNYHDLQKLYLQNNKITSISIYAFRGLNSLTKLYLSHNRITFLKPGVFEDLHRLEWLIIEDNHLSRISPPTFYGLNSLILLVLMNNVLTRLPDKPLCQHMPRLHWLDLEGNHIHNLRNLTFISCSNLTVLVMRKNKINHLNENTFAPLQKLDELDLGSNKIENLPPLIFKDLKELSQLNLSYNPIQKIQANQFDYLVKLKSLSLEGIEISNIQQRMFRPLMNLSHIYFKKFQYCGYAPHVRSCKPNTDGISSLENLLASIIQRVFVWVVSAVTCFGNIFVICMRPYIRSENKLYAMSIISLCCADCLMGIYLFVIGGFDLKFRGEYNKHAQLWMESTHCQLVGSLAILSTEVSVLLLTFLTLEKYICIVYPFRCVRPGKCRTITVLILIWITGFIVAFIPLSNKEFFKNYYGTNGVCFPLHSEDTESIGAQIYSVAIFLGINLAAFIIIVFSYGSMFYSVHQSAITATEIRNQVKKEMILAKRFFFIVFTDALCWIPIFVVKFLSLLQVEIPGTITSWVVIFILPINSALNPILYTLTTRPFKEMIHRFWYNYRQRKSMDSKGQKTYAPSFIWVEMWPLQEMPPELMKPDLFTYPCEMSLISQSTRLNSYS
#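 cAMP rise read by TR-FRET after 30 min, 37C compound exposure (up to 58 uM) in RXFP1-transfected HEK293 cells with Ro 20174 present. EC50 from Hill-equation fits, with 29 nM porcine relaxin as 100% and buffer as basal.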
# Tb PFK block: blocks T. brucei phosphofructokinase; O15648; T. brucei PFK, ADP-Glo luminescence; Potency, µM (titrated, usually from 57.5 µM), without a hit: at the top dose activity, negative = inhibition, most hits filed as inhibitors; 330,000 tested, 0.17% active;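 note: potency is the fitted concentration of half-maximal effect; 0% = uninhibited 1x PFK enzyme wells and -100% = no-enzyme wells; nearly all actives have a fitted effect of over 60% in size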
#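 Luminescent ADP detection (ADP-Glo, two-step: ATP depletion then ADP-to-ATP conversion for luciferase) reported PFK activity after 45 min room-temperature reaction of 1.25 nM enzyme with 0.5 mM F6P and 0.1 mM ATP at pH 8.0.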
# RXFP1 antagonist: blocks the human relaxin receptor RXFP1. 350,000 tested, 0.59% active. HEK293-RXFP1, relaxin-stimulated cAMP HTRF, 30 min; stronger effect = lower value. activity change, negative = inhibition, % at 57.5 µM;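 active = activity change of -60% or lower, but not beyond a set lower limit; inconclusive = change between -60% and -40%, or beyond the set limit; inactive = change above -40%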; note: % is set by controls: 0 for no effect and ±100 for the full control effect
# gsp antag: antagonizes gsp, the McCune-Albright syndrome mutation; gsp-mutant cells, cAMP HTRF, 30 min; 340,000 tested, 0.4% active; Potency, µM (series often up to 76.9 µM), without a hit: at the highest dose activity change, negative = inhibition, actives largely listed as inhibitors; calls by dose curve; cell line not stated here;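 note: intracellular cAMP measured with PDE inhibitor Ro 20-1724 present during compound exposure; potency is the fitted concentration of half-maximal effect; % is set by controls: 0 for no effect and ±100 for the full control effect; nearly all actives have a fitted effect of over 65% in size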
#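 HTRF cAMP read-out (cAMP-d2 plus anti-cAMP antibody-K in lysis buffer, 30 min RT). Before lysis, cells are exposed to compounds with […] for 30 min at 37C in DPBS containing Ca/Mg, BSA and Tween 20.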
# p53 reactivation: mutant p53 re-activation in reporter cells | AID 504706 | 320,000 tested, 0.063% active | H1299 p53-A138V BP100-luciferase reporter, luminescence, 24 h | Potency, µM (doses to about 92.2 µM), for the others: top-dose activity change, positive = activation, actives largely listed as activators; note: potency is the fitted concentration of half-maximal effect; % of control where 0% means no effect; nearly all actives have a fitted effect of over 45% in size
#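 H1299 (p53-null), stable ts p53-A138V + BP100-Luc; 1000 cells/well, Opti-MEM/10% FBS; cpd 4 pt, 1:5; 24 h, 37 deg C, 5% CO2; detection reagent 10 min RT; luminescence.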
# * = called active by the depositor; u = inconclusive; x = not tested or not shown; + = active, no number; [ ] = remark or other dose. The list is not random: actives were taken first. Their share in the collection is about 1.1%. Unless noted, calls come from the whole dose curve; as a rule, active = well fitted curve in the direction sought with a large enough effect; inconclusive = small, poorly fitted or top-dose-only effect, or another doubt; inactive = no such curve, though single readings can be large; an effect the other way counts as inactive or inconclusive.
SMILES,gsp ag,RXFP1 ag,Tb PFK block,RXFP1 antagonist,gsp antag,p53 reactivation
CCc1ccc(CN2CCc3nc(Nc4ccccc4)ncc3C2)cc1,x,2%,x,-65*,x,x
CN(C)c1cccc(C(=O)NNC(=O)CN2C(=O)C3CC=CCC3C2=O)c1 (stereo unspecified),-5%,x,4%,-1,-4%,45µM*
CC(C)c1nc(N2CCN(C(=O)c3ccco3)CC2)c(C#N)c2c1COC(C)(C)C2,-10%,3%,0%,-61*,-11%,-2%
O=C(NCCc1csc(-c2cccc(F)c2)n1)c1ccc(Br)o1,x,-2%,x,-78*,x,x
Cc1ccc2oc(-c3cccc(N)c3)nc2c1,-2%[15.4 µM],8%,-8%,-7,x,u
Cc1cc(C)c(C#N)c(SCC(=O)Nc2ccc(S(=O)(=O)Nc3onc(C)c3C)cc2)n1,18µM*,14%,0%,x,5%,6%
CC(=O)Nc1ccc(NC(=O)C2CCC(N3C(=O)C4C5C=CC(C6CC56)C4C3=O)CC2)cc1 (stereo unspecified),24%,0%,1%,2,8%,-6%
CCc1ccc2oc(=O)cc(CN3CCN(c4ccc(F)cc4)CC3)c2c1,1%,4%,0%,-15,-12%[15.4 µM],0%
O=[N+]([O-])c1cc(/C=N\Nc2nccs2)ccc1O,x,0%,9.5µM*,x,x,7%
CN(C)S(=O)(=O)c1cccc(-n2sc3ccccc3c2=O)c1,-17%,0%,13µM*,x,u,-2%
CN(C(=O)CSc1ncnc2sc3c(c12)CCCC3)C1CCS(=O)(=O)C1 (stereo unspecified),11µM*,x,8%,12,-4%,-12%
Oc1cccc(-c2c3nc(c(-c4cccc(O)c4)c4ccc([nH]4)c(-c4cccc(O)c4)c4nc(c(-c5cccc(O)c5)c5ccc2[nH]5)CC4)C=C3)c1,x,x,x,-100*,x,x
Cc1ccccc1OCC(=O)Nc1nc(-c2ccncc2)cs1,0%,0%,1%,-21,u,6%
COc1ccc(C(=O)c2ccccc2)c2c(O)ccc(C(=O)c3ccccc3)c12,-11%,0%,-1%,-21,28µM*,4%
Cc1ccc(NC(=O)c2ccc3c(SCC(=O)O)c4c(nc3c2)CCCC4)c(Br)c1,13µM*,11%,0%,19,-22%,5%
COc1ccc(/C=C2\SC(=S)N(CC3CCCO3)C2=O)cc1 (stereo unspecified),-10%[15.4 µM],-4%,-17%,-26,-25%,20%
NC(=O)c1sc2cc(C(F)(F)F)cnc2c1-c1cccs1,6%,2%,-5%,-10,7%,0%
O=C(CSc1nccc(-c2cccs2)n1)Nc1ccc(F)c(Cl)c1,26%,-1%,-14%,2,u,-4%
Nc1cnn(C2OC(CO)C(O)C2O)c(=O)n1 (stereo unspecified),-8%[15.4 µM],-1%,-3%,-3,-9%,1%
CC(C)c1ccc(NC(=O)C(Cc2ccccc2)n2cccc2)cc1 (stereo unspecified),x,4%,x,-71*,x,x
O=C(C=Cc1ccccc1O)c1ccccc1O,-34%,x,x,-66*,-8%,x
Cc1cc(C)n(-c2nc(Nc3ccccc3C)nc(-n3nc(C)cc3C)n2)n1,x,1%,-2%,x,x,2%
Cc1ccsc1/C=N/n1c(-c2cc(-c3ccccc3)n[nH]2)n[nH]c1=S,-2%[15.4 µM],0%,-12%,-19,-17%,-4%
COc1ccc(CC(=O)NCc2ccc3c(c2)CCN3C(=O)c2cccc(C)c2)cc1,x,4%,x,-97*,x,x
O=c1[nH]c2ccccc2n1CCCN1CCN(C(c2ccccc2)c2ccccc2)CC1,x,4%,0%,-75*,x,3%
Cc1nc(-c2ccc(S(=O)(=O)N3CCN(c4ccc(F)cc4)CC3)cc2)co1,x,5%,x,x,x,x

# Assay outcomes: PubChem, National Center for Advancing Translational Sciences (NCATS)
